# Experimental data reported in PubChem BioAssay (NCATS).
# Results filed as inconclusive are left out. Entries that show only a call come without a potency. The source made the active and inactive calls. The call rests on the fitted dose curve; in most records, active means well fitted inhibition curve with a large enough effect; inconclusive means small, poorly fitted or top-dose-only effect; inactive means flat fitted curve, though single readings scatter.
# Biological target: Aldehyde dehydrogenase, mitochondrial (Homo sapiens) (UniProt P05091)
# Assay: qHTS for Inhibitors of the Aldehyde Dehydrogenase Family (ALDH2) Primary screen (AID 2061308); further: nearly all actives have a fitted effect of over 55% in size
# Details: ALDH2 enzyme inhibition qHTS, 1536-well; series mostly up to 56 µM
row,Compound,Potency
1,O=C(O)c1ccc2c(c1)C(=O)N([C@H](Cc1ccc([N+](=O)[O-])cc1)C(=O)O)C2=O,inactive
2,Cn1c(=O)c2c(nc(OC3CCN(C(=O)C4CC4)CC3)n2CCC(C)(C)C)n(C)c1=O,inactive
3,COc1cc(OC)cc(-c2nnc3n2N=C(c2ccccc2OC)CS3)c1,inactive
4,O=C([C@H](Cc1ccc(O[S+](=O)([O-])c2cccc3cnccc23)cc1)N[S+](=O)([O-])c1cccc2cnccc12)N1CCN(Cc2ccccc2)CC1,inactive
5,COc1cc(OC)c(C(CC(=O)N2CC(C)CC(C)C2)c2ccc3c(c2)OCO3)c(OCC(N)=O)c1 (stereo not given),inactive
6,CCOc1ccc(CCNC(=O)c2cccc(C(=O)c3ccccc3)c2)cc1OCC,inactive
7,Cc1ccccc1S(=O)(=O)N1CCN(S(=O)(=O)c2ccc3c(c2)OCCO3)CC1,inactive
8,Cn1c2cc(Br)sc2c2cnn(Cc3ccc(F)cc3)c(=O)c21,inactive
9,COc1cc(O)c(C(CC(=O)N2CCCC(C(=O)N3CCCCC3)C2)c2ccc3c(c2)OCO3)c(OC)c1 (stereo not given),inactive
10,Cc1cc(NS(=O)(=O)c2ccc(NC(=O)Cc3ccc(F)c(Cl)c3)cc2)no1,inactive
11,c1ccc(C2Nc3cccc4cccc(c34)N2)cc1,inactive
12,Cc1cc(C)nc(NC(=S)N2CCN(c3cc(Cl)c(Cl)cc3Cl)CC2)c1,inactive
13,COc1cccc(CN(C)c2ccc([S+](=O)([O-])Nc3nccs3)cc2)c1O,inactive
14,Cc1ccc(S(=O)(=O)N2CCN(S(=O)(=O)c3ccc4c(c3)OCCO4)CC2)cc1,inactive
15,Cn1nnnc1Sc1ncnc2scc(-c3cccc(Cl)c3)c12,inactive
16,CCOc1ccc(CCNC(=O)c2cc3sccc3n2Cc2ccc(Cl)c(F)c2)cc1OCC,inactive
17,Cc1ccc(C(=O)NC(c2ccco2)c2cc(Cl)c3cccnc3c2O)cc1 (stereo not given),inactive
18,Cn1c2ccsc2c2ncn(Cc3ccccc3F)c(=O)c21,inactive
19,COc1ccc(S(=O)(=O)N2CCN(S(=O)(=O)c3ccc(OC)cc3)CC2)cc1,inactive
20,Cc1cc(-c2nc(Nc3ccc(F)c(F)c3)c3ccccc3n2)ccn1,inactive

row,Compound,Potency
1,CC(C)c1ccccc1-c1ncc(F)c(NCc2ccc(-c3cccnc3)s2)n1,inactive
2,COc1ccc(-c2ccc3nnc(-c4ccccc4OC)n3n2)cc1OC,inactive
3,O=C(Nc1ccccn1)c1sc2ccc([N+](=O)[O-])cc2c1Cl,inactive
4,O=C1c2ccccc2C(=O)N1c1ccncc1,inactive
5,Cc1csc(CNc2ncnc3ccc(-c4cccnc4)cc23)c1,inactive
6,Cc1ccccc1CSc1nc2ncc(Br)cc2[nH]1,inactive
7,O=C(NCCCCN1CCN(c2cccc(Cl)c2Cl)CC1)c1cc2ccccc2s1,inactive
8,C/C=C(\C)[C@@H]1C(C)=C[C@@H]2[C@H]([C@@H]1/C=C/C=C/C(=O)O)[C@@H](C)CC[C@@H]2O,inactive
9,Cc1cc(C)nc(NC(=S)N2CCN(c3cc(C(F)(F)F)nc4ccccc34)CC2)c1,inactive
10,Cn1cnc(CCNc2ncnc3ccc(-c4ccc5c(c4)OCO5)cc23)c1,inactive
11,Fc1ccc(Nc2nc(-c3ccncc3F)nc3ccccc23)cc1F,inactive
12,Cc1nc(NCc2ccccc2)c2nc(-c3ccccc3)n(CCN3CCCC3)c2n1,inactive
13,Cc1cccc(-n2cnc3cc(C(=O)N4CCCC(c5ccccc5)C4)ccc32)c1 (stereo not given),inactive
14,S=P(c1ccccc1)(c1ccccc1)c1c[n+](C/C=C/c2ccccc2)c2ccccn12,inactive
15,Cc1cc(C)n2ncc(C(=O)Nc3ccccc3C)c2n1,inactive
16,COc1ccc(C(=O)N(Cc2ccccc2)Cc2ccccc2)c(O)c1,inactive
17,COCCCc1cc(F)c(S(=O)(=O)N2CCN(S(=O)(=O)c3ccc4c(c3)OCCO4)CC2)cc1F,inactive
18,O=[S+]([O-])(c1c(F)cccc1F)N1CCN([S+](=O)([O-])c2c(F)c(F)c(F)c(F)c2F)CC1,inactive
19,CCNC(=O)c1ccc(-c2ccc3ncnc(NCc4ccc(C)o4)c3c2)o1,inactive
20,O=C(Cn1nc(-c2cccnc2)ccc1=O)NCCc1ccccc1,inactive
